Tested on: PPARa:RXRa (NR concentration 270 nM, RXRa partner concentration 90 nM)
Assay: PBM binding z-score (relative to random genomic background probes); higher = stronger binding; sequences stand for … in GC…GCGATTGACAGCGTAGAATGAAGG
Summary of the method: (§1)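 Custom Agilent 4×180K protein-binding microarrays carried double-stranded probes, each with a 34-nt variable region. These regions held direct-repeat seeds, single-nucleotide variants, half-site ablations and random human genomic background sequences. Ligand-free nuclear receptor dimers were incubated on the arrays for 1 h, antibodies against each partner (one per run) detected binding, and scanned fluorescence was regression-normalized. Binding z-scores take the random background probes as reference.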

| Sequence | PBM binding z-score |
| --- | --- |
| CGTCCAAGGTCATTGGAGGTCAGTGAAGACAGAT | 5.85 |
| CCTTACGGGTCACTGACAGGTTATAGCGTTTGGA | 5.13 |
| TAGCCTAGGTCATTCAGGGGCAAGTATAGAAAGC | 3.84 |
| AGAATGAGGTTACCAAAGTTCAGGGAAACGCTTG | 4.6 |
| ATATGTAGGTTATCTGGGGTCATTCAGACTAGGC | 5.4 |
| GATATAGGGTCAGCTAGAGGCCAGAGTATGGAAA | 4.76 |
| CCTTACGGGTCACGAGGTTGTAGCACGACGAGCG | 5.73 |
| ATCGAAAGGTCGTGAGGTAAGTATACAGAAAGGC | 5.23 |
| CCTAGCAGGCCAATCTAGGTCACTCAAGGCTTGA | 3.15 |
| ACTTACGGGTCTACGAGGTTATAGCACGCGTATA | 1.2 |
| CAAACTAGGTCACAAAAGGTCAAAGTCGAATGAC | 6.35 |
| CCTACTGGGCCATTCAGAGGTCAATGATCATATG | 3.87 |
| CGTCCAAGGTCAATGCTAGATCAGTGAAAGCATT | 4.78 |
| AGAATGGGGTTACCAAAGATCAGGGAAACGCTTG | 5.05 |
| CCTACGGGGCCACGAAAGGTCATTGATTCAGTGA | 4.69 |
| CCTACTGGGCCACGAAAGGCCATTGATTCAGTGA | 0.948 |
| GGAACGAGGGCATTCGAGTTCATAGCATGGCGAT | 2.7 |
| TCGCCTAGGTCATGGGCCAGTATACCACGCGAAC | 4.13 |

| Sequence | PBM binding z-score |
| --- | --- |
| AGAATGAGGTTACCAAAGGTCAGGGAAACGCTTG | 5.55 |
| TAGCCTAGGTCATTCAGGGGCCACTATAGAAAGC | 3.95 |
| AATACAGGGTCATCGTAGGTCAGAGTACGCACAG | 6.23 |
| CAAACTAGGTCACAGTGGTCAAAGTCCGTGCGTA | 5 |
| CCTACTGGGTCACGAAAGGTCATTGATTCAGTGA | 6.44 |
| TCTTGTAGATCAATAGAAGTTAAGAAAGTGCGCT | 0.693 |
| AGAATGAGGTTAAACGTAGATCAGGGAAGAAAGT | 4.4 |
| CCGAGTTGGTCAAGGTCACACACGCTATAGGTAC | 4.35 |
| CCTACTGGACCAAGGTCATTGATCAGTCAAAGCA | 3.97 |
| CCTAGTTGGTCAAGGTCACATACGCTATAGGTAC | 4 |
| ATCTCTAGGTTAAGATAGTTCAGTGAATGCAAAT | 1.77 |
| AGAATGAGGTTAAGTTCAGGGAAACAGAATACAT | 4.63 |
| TAGCCTAGTTCATGCGGGCCAGTATAGTGTCGGC | 0.278 |
| ATATGTAGGTTAACTGGGGTCATTCAGACTAGGC | 5.96 |
| CCTTACGGGTCAAGGTTATAGCCCGGGTGGTACG | 4.97 |
| CGTCCAAGGTCATATGAGGTCAGTGAAGACAGAT | 5.65 |
| TAGCCTAGGTCGTTCAGGGGCCAGTATAGAAAGC | 0.74 |
| TAGCCTAGGTCATGCGGGCCAATATAGTGTCGGC | 3.53 |

Tested on: PPARg:RXRa (NR concentration 180 nM, RXRa partner concentration 90 nM)
Assay: as above
Summary of the method: as §1

| Sequence | PBM binding z-score |
| --- | --- |
| CGTCCAAGGTCATTGGAGGTCAGTGAAGACAGAT | 5.48 |
| CCTTACGGGTCACTGACAGGTTATAGCGTTTGGA | 4.5 |
| TAGCCTAGGTCATTCAGGGGCAAGTATAGAAAGC | 2.47 |
| AGAATGAGGTTACCAAAGTTCAGGGAAACGCTTG | 3.65 |
| ATATGTAGGTTATCTGGGGTCATTCAGACTAGGC | 6.31 |
| GATATAGGGTCAGCTAGAGGCCAGAGTATGGAAA | 4.09 |
| CCTTACGGGTCACGAGGTTGTAGCACGACGAGCG | 6.48 |
| ATCGAAAGGTCGTGAGGTAAGTATACAGAAAGGC | 4.03 |
| CCTAGCAGGCCAATCTAGGTCACTCAAGGCTTGA | 2.1 |
| ACTTACGGGTCTACGAGGTTATAGCACGCGTATA | 0.708 |
| CAAACTAGGTCACAAAAGGTCAAAGTCGAATGAC | 10.1 |
| CCTACTGGGCCATTCAGAGGTCAATGATCATATG | 2.59 |
| CGTCCAAGGTCAATGCTAGATCAGTGAAAGCATT | 3.65 |
| ATCGAAAGGTCGACCAGGTGAGTATACACCGTTT | 3.14 |
| AGAATGGGGTTACCAAAGATCAGGGAAACGCTTG | 4.62 |
| CCTACGGGGCCACGAAAGGTCATTGATTCAGTGA | 2.82 |
| CGTCAAACTTCAACTAAGGTAACGTAAAGCACGC | 0.587 |
| CCTACTGGGCCACGAAAGGCCATTGATTCAGTGA | 1.34 |
| GGAACGAGGGCATTCGAGTTCATAGCATGGCGAT | 1.4 |
| TCGCCTAGGTCATGGGCCAGTATACCACGCGAAC | 3.52 |

| Sequence | PBM binding z-score |
| --- | --- |
| AGAATGAGGTTACCAAAGGTCAGGGAAACGCTTG | 5.51 |
| TAGCCTAGGTCATTCAGGGGCCACTATAGAAAGC | 2.63 |
| AATACAGGGTCATCGTAGGTCAGAGTACGCACAG | 7.46 |
| CAAACTAGGTCACAGTGGTCAAAGTCCGTGCGTA | 8.83 |
| CCTACTGGGTCACGAAAGGTCATTGATTCAGTGA | 9.12 |
| TCTTGTAGATCAATAGAAGTTAAGAAAGTGCGCT | -5.78e-05 |
| TACCCTAGGTCATTGGGCCAGTATAGTACGCATC | 4.27 |
| AGAATGAGGTTAAACGTAGATCAGGGAAGAAAGT | 4 |
| CCGAGTTGGTCAAGGTCACACACGCTATAGGTAC | 3.12 |
| CCTACTGGACCAAGGTCATTGATCAGTCAAAGCA | 2.11 |
| CCTAGTTGGTCAAGGTCACATACGCTATAGGTAC | 3.3 |
| ATCTCTAGGTTAAGATAGTTCAGTGAATGCAAAT | 1.39 |
| AGAATGAGGTTAAGTTCAGGGAAACAGAATACAT | 3.45 |
| TAGCCTAGTTCATGCGGGCCAGTATAGTGTCGGC | -0.0909 |
| TAGCCTAGGTCATGGGCCAGTGTACCACGCGAAC | 4.13 |
| ATATGTAGGTTAACTGGGGTCATTCAGACTAGGC | 7.58 |
| CCTTACGGGTCAAGGTTATAGCCCGGGTGGTACG | 4.06 |
| CGTCCAAGGTCATATGAGGTCAGTGAAGACAGAT | 4.87 |
| TAGCCTAGGTCGTTCAGGGGCCAGTATAGAAAGC | -0.0601 |
| TAGCCTAGGTCATGCGGGCCAATATAGTGTCGGC | 2.39 |

From the supplement of paper PMC6555819
